Reference: PubChem BioAssay

Test: E. coli growth modulation, two-sided OD650, primary screen, E. coli filamentation project, strain DRC41, 24 h (AID 1093);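 note: MC1000 strain lacking acrAB efflux and sulA so SOS filamentation is blocked; test concentration not given here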
Details: OD650, 24 h, higher = more signal, called active from +8 up or from −8 down

z-score, inactive:
COc1ccc(NC(=O)O[C@H]2[C@H](OC(=O)c3cc4ccccc4[nH]3)[C@@H](OC(=O)c3cc4ccccc4[nH]3)[C@@H](OC)O[C@@H]2CO)cc1 0.593
C=C(CCCC)C(=O)CC[C@H](OC(=O)c1cccnc1)c1ccc(OCCO)cc1 0.02
C=CCN1C(=O)[C@]2(Cc3ccccc3)N=C(c3ccc(OCCCO)cc3)O[C@@H]2c2ccccc21 0.482
CC(=O)NCCCC[C@@H]1NC(=O)[C@H]2C[C@@H](C(=O)NCCCCCNC(=O)CS)[C@@H](c3ccc(O)cc3)N2C1=O 0.358
C=CCC(OC(C)=O)[C@@H]1[C@@H](N(Cc2cc3ccccc3o2)C(=O)Cc2ccc(OC)cc2)c2cc(OCCCO)ccc2N1C(=O)c1ccc2ccccc2c1 (stereo not given in full) -0.457
CC(c1ccccc1)C(O)C1C=CC2C(=O)N(c3ccccc3)C(=O)C2N1Nc1ccccc1 (stereo not given) -0.702
COc1ccc([C@H]2C[C@H]3C(Br)=C[C@@]2(CO)C(=O)[C@]32CO2)cc1 -0.687
COCCOC(=O)N1C(=O)[C@@]2(c3cc(C#CCCO)ccc31)[C@H](c1ccc(OCCO)cc1)N1[C@H](c3ccccc3)[C@H](c3ccccc3)OC(=O)[C@H]1[C@@H]2C(N)=O 0.719
CCCCN1CC=CC23O[C@@H]4/C=C\CCCOC(=O)C4[C@H]2C(=O)N(CCCCCO)[C@@H]3C1=O (stereo not given in full) -0.769
NCCCCCCNC(=O)[C@H]1C[C@H]2C(=O)N[C@@H](Cc3ccccc3)C(=O)N2[C@H]1c1cccc(OCCO)c1 0.524
COc1ccc([Si](C)(C)[C@@H]2[C@@H](CCn3cc(CCO)nn3)O[C@]3(C(=O)N(Cc4cccc(N5C(=O)c6cccc7cccc5c67)c4)c4ccccc43)[C@H]2C)cc1 1.17
CC(=O)Nc1cc(Br)ccc1C(=O)NCc1ccccc1 0.0591
CCCCCN1CC=CC23O[C@@H]4C=CCOC(=O)[C@@H]4[C@H]2C(=O)N(C(C)CO)[C@@H]3C1=O (stereo not given in full) 0.266
CCOC(=O)C1=C[C@@H](C(C)C)N(S(=O)(=O)c2ccc(C)cc2)[C@H]1c1ccccc1F -0.816
CS(=O)(=O)CCOC(=O)C1=CC(CCCO)=CC(C2CC2)N(Cc2cc3c(cc2Br)OCO3)C=C1C(=O)OCCS(C)(=O)=O (stereo not given) 0.102
Cc1c(NC(=O)/C(C#N)=C/c2cccc([N+](=O)[O-])c2)c(=O)n(-c2ccccc2)n1C 0.0751
C=CCN1Cc2ccccc2[C@@H]2OC(c3ccc(OCCCO)cc3)=N[C@]2(CCS(=O)(=O)c2ccccc2)C1=O 0.953
C=CCNC(=O)[C@@H]1[C@H]2C(=O)O[C@H](c3ccccc3)[C@H](c3ccccc3)N2[C@H](c2ccc(OCCO)cc2)[C@@]12C(=O)N(C(=O)OCCOC)c1ccc(C#CCC(C(=O)OC)C(=O)OC)cc12 -0.0236
CN1C(=O)C2C=CC(C(O)C=Cc3ccc([N+](=O)[O-])cc3)N(Nc3ccccc3)C2C1=O (stereo not given) -1.35
COCCOC(=O)N1C(=O)[C@@]2(c3cc(C#CC4=CCCCC4)ccc31)[C@H](c1ccc(OCCO)cc1)N1[C@H](c3ccccc3)[C@H](c3ccccc3)OC(=O)[C@H]1[C@@H]2C(=O)N1CCc2cc(OC)c(OC)cc2C1 1.96
CC(C)CN1C(=O)[C@@]2(c3ccc([N+](=O)[O-])cc3)CC(=O)N(C3CCCCC3)[C@@H]2c2ccc(CO)cc21 0.733
C#CCN1[C@H](/C=C/C2CC2)[C@H](Cc2ccccc2)OC(=O)[C@@H]1Cc1ccccc1 -0.714
COc1ccccc1CN1C(=O)c2ccccc2[C@@]2(Cc3ccccc3N(CCCN(C)C)C2=O)[C@@H]1c1ccc(CO)cc1 0.276
COC(=O)[C@@]1(CCC(=O)OC(C)(C)C)N=C(c2ccc(OCCCO)cc2)O[C@H]1c1ccccc1 -2.76
O=C(O)[C@@]1(CCS(=O)(=O)c2ccccc2)N=C(c2ccc(OCCCO)cc2)O[C@H]1c1ccccc1 0.712
C=CCN(Cc1ccccc1)C(=O)C(c1cccs1)N(C(=O)/C=C\C(=O)O)c1ccc(CCOCCO)cc1 (stereo not given) 1.01
CC(C)NC(=O)[C@@H]1c2ccccc2C(=O)N(C(C)C)[C@H]1c1ccc(CO)cc1 1.36
C=CCC(OC(C)=O)[C@@H]1[C@@H](N(Cc2ccc(-c3cccc(C(F)(F)F)c3)o2)C(=O)c2cccc3ccccc23)c2cc(OCCCO)ccc2N1C(=O)Cc1ccc2ccccc2c1 (stereo not given in full) -0.57
COc1ccc([Si](C)(C)[C@@H]2[C@@H](CCn3cc([C@H](O)c4ccccc4)nn3)O[C@]3(C(=O)N(Cc4cccc(N5CCC5=O)c4)c4ccccc43)[C@H]2C)cc1 -0.546
O=C(NCCN1CCOCC1)[C@@H]1c2ccccc2C(=O)N(Cc2cc(C(F)(F)F)cc(C(F)(F)F)c2)[C@H]1c1ccc(CO)cc1 0.339
C=C(CCCC)/C(=C/C[C@H](OC(C)=O)c1ccccc1OCCO)c1cnc2ccccc2c1 0.02
COC(=O)[C@@]1(Cc2ccc(OC)cc2)[C@H]2c3cc(C(=O)N4CCCC4)n(CCc4ccc(O)c(O)c4)c3C[C@H]2CN1C(=O)c1ccccc1 -0.765
Cc1ccc(S[C@]2(C(=O)NCC(C)C)CC(=O)N(Cc3cc(C(F)(F)F)cc(C(F)(F)F)c3)[C@@H]2c2ccc(CO)cc2)cc1 -0.869
O=C(NC1CC1)[C@@H]1c2ccccc2C(=O)N(C2Cc3ccccc3C2)[C@H]1c1ccc(CO)cc1 0.628
O=C1OCCC=C[C@H]2OC34C=CCN(CCN5CCOCC5)C(=O)[C@H]3N(CCCCCO)C(=O)[C@@H]4C12 (stereo not given in full) 0.444
